# Laboratory results from ChEMBL document CHEMBL3988442, “University of Dundee, Small-Polar-MMV Screening Library” (2021).
# Columns and labels:
# [1] = biological target: T1, Aspartate--tRNA(Asp/Asn) ligase (Mycobacterium tuberculosis (strain ATCC 25618 / H37Rv)) (UniProt P9WFW3); assay: Assay for Asp RNA synthetase-1 from Mycobacterium tuberculosis; assay type: functional; design: scale not given: direction of the effect not stated beside the values; conditions: 30 µM; further: in the data most compounds retested in dose-response had high values
# T1 sequence (whole entry): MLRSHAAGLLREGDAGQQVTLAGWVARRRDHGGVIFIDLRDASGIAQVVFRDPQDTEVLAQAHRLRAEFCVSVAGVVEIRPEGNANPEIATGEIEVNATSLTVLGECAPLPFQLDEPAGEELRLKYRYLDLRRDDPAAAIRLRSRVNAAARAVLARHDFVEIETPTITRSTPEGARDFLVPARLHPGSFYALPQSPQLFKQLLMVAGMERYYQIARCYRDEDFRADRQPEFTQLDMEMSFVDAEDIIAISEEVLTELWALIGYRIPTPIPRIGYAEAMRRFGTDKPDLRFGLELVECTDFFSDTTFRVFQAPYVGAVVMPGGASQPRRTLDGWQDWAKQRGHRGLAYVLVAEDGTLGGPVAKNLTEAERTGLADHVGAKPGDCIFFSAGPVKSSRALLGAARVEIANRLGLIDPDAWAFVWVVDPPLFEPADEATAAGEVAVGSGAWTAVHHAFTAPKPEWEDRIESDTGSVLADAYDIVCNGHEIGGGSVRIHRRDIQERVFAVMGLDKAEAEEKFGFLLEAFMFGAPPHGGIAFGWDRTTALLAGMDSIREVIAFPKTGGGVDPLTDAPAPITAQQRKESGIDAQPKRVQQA
# [2] = biological target: Shiga toxin 2 (Escherichia coli O157:H7) (UniProt P09385+P09386); assay: E. coli 0.157:H7 Shiga Toxin SOP - stx2 screening assay; assay type: functional; design: scale not given: direction of the effect not stated beside the values; conditions: 30 µM
Structure (SMILES),Percent Effect [1] [%],Percent Effect [2] [%]
Cc1cnn(CC2CN(CC(=O)Nc3nnc(C)s3)CCO2)c1 (configuration not stated),-4.68,7.65
Cc1nc(C(=O)N2CCCC(n3cncn3)C2)cs1 (configuration not stated),-3.48,1.3
CN1CCCC1c1ccc(C(=O)N2CCc3ccccc3C2)s1 (configuration not stated),-5.54,-38.1
CC(C)(C)c1cnc(CN2CCC(c3ccnn3CCO)CC2)o1,-2.6,-1.72
COc1ccc(NC(=O)C(c2cccc(F)c2)N2CCOCC2)cc1 (configuration not stated),5.63,-8.77
N#Cc1ccc(CNC(=O)NC2CCN(CC(F)F)CC2)cc1,-4.22,-8.96
CC(c1nc(C2CC2)no1)N1CCN(CCOCC(F)(F)F)CC1 (configuration not stated),-1.02,-10.3
CNS(=O)(=O)c1cccc(CNC(=O)c2c(C)oc(C)c2C)c1,-7.7,-67.3
CCOc1ccc(N(CC(=O)c2ccccc2)C2=NCCCCC2)cc1,1.35,-5.46
Cc1noc(C)c1CN1CC2(CCN(C(=O)c3cscn3)CC2)CC1=O,6.36,-13.6
CS(=O)(=O)N1CCc2c(cccc2NC(=O)CC(F)(F)F)C1,5.45,2.18
Cc1n[nH]c(C)c1C1COCCN1C(=O)c1cc(Cl)c[nH]1 (configuration not stated),2.63,-24.9
CN(C)c1ncnc2c1CCN(CC1CCOC1)CC2 (configuration not stated),-1.82,-26.9
CCn1ccnc1CN1CCCN(C(=O)c2cccc(C#N)c2)CC1,0.189,-8.53
Cc1nc(COCc2cnc3n2CCN(CC2CCC2)C3C)cs1 (configuration not stated),-6,-3.62
CCn1ccnc1CN1CCN(CC(=O)NC(C)(C#N)C2CC2)CC1 (configuration not stated),-4.1,27.2
O=C(C1CCC1)N1CCC2(COCc3cnc(N4CCOCC4)nc32)C1 (configuration not stated),2.45,-34.1
Cc1nc(CN2CCN(C(=O)c3cc(C4CC4)on3)CC2)cs1,-5.68,24.9
Cc1oc(C(=O)O)cc1S(=O)(=O)Nc1ccc(Cl)c(F)c1,1.64,16.3
Cc1nnc2n1CCN(Cc1csc(-c3ccc(F)cc3)n1)C2,2.74,3.01
CC(C)OCC(=O)N1CCCN(Cc2ccc(C#N)cc2)CC1,-0.7,27.2
CCc1c(C)nc2n(c1=O)CC(C(=O)Nc1nccs1)CS2 (configuration not stated),-3.8,-29.4

Structure (SMILES),Percent Effect [1] [%],Percent Effect [2] [%]
Cc1nc(CC(=O)N2CCCN(c3ccc(C#N)cc3)CC2)cs1,-8.71,-26.6
Cc1cnn(C2CCCN(C(=O)c3sccc3C#N)C2)c1 (configuration not stated),1.95,-36.4
O=C(CN1CCC(c2ccnn2CCO)CC1)NCC1CC1,-6.54,-19.2
Cc1ccc(N(C)C2CCN(C(=O)c3ccsc3)CC2)nn1,0.243,1.6
COCC1c2c(cnn2C)CCN1Cc1ccc(F)cc1 (configuration not stated),1.28,-4.17
Cc1cc(C)n(-c2cncc(NCCNC(=O)CC3CCCC3)n2)n1,0.268,-15.9
CCCC(C)C(=O)N1CCC(n2cccc2C(=O)OC)CC1 (configuration not stated),0.787,-16.1
CC(N(C)Cc1nc2c(cnn2C)c(=O)[nH]1)C(C)(C)C (configuration not stated),5.45,28.9
Cc1cc(C(=O)N[C@@H]2CCNC[C@H]2O)ccc1Cl,2.13,14.6
CN(C)c1cc(C(=O)N2CCN(c3cnccn3)CC2)ccn1,-1.5,3.8
CNS(=O)(=O)c1ccc(C(=O)NC2CCc3nc(C)cn3C2)o1 (configuration not stated),-6.5,17.4
Cc1ncc(CN2Cc3ccccc3O[C@]3(CC[C@H](CO)CC3)C2)cn1,0.551,18.1
O=C(c1ccsc1)N1C[C@@H]2C[C@@H](c3nnc(C4CC4)o3)O[C@@H]2C1,6.08,-18.3
Cc1nn(C)c2cnn(CC(=O)NCCc3ccccc3)c12,-1.83,-33.3
CC(C)c1nc(C2CCCN2C(=O)c2ccc(N(C)C)nn2)no1 (configuration not stated),5.45,18.3
COc1ccc(C[C@H]2CN(C(=O)CN(C)C)CC[C@H]2OC)cc1,0.341,-5.78
Cc1cc(CN2CCN(CC(O)C(C)(C)C)CC2)no1 (configuration not stated),-13.9,0.649
Cc1ccc(CCC(=O)N2CCCC(n3cncn3)C2)c(C)c1 (configuration not stated),-4.98,10.1
COc1ccc(CN2CCOC3(CCCN(c4nnc(C)o4)C3)C2)cc1 (configuration not stated),-5.88,7.44
Cn1cc(-c2csc(N3CCOCC3)n2)cn1,2.54,-13
Cc1cc(N2CCC(N(C)C(=O)Nc3ccccc3)CC2)nc(C)n1,7.13,-20.7
CC(C)NC(=O)[C@@H]1CCO[C@@H]2CCN(c3ncccn3)C[C@H]21,4.69,-19.4

Structure (SMILES),Percent Effect [1] [%],Percent Effect [2] [%]
O=C(CSc1nc2c(cnn2CCO)c(=O)[nH]1)N1CCCCCC1,-7.88,-8.39
Cn1ccnc1CN1CCN(Cc2cc(C#N)ccc2F)CC1,-5.71,17.6
CCc1ncnc2c1CCN(C(=O)Cc1ccccn1)CC2,-1.97,-18.4
CC(C(=O)NCc1ccnc(N2CCN(C)CC2)c1)n1cccn1 (configuration not stated),-3.86,6
Cc1cc(C[C@@H]2CCC[C@H]2NCc2ccccc2C(F)(F)F)on1,3.02,26
COc1cccc(CCNS(=O)(=O)c2ccc(NC(C)=O)cc2)c1,-1.32,-9.96
CCC(NC(=O)CC(F)(F)F)c1ccccc1OCC(=O)N1CCCC1 (configuration not stated),0.767,-16.8
CCOc1ncccc1CNC(=O)Nc1ccc(N(C)C)nc1,3.77,-48.5
CCc1cnc(N2CC3(CCN(C(=O)c4ccoc4)C3)C2)nc1,-4.49,-30.6
CC(C)(O)CN1CCN(C(=O)c2cc(Cl)cc3cccnc23)CC1,-3.59,-18
Cc1c[nH]nc1C1CCCCN1C(=O)Cn1cc(Cl)cn1 (configuration not stated),4.25,10.4
CN(C)S(=O)(=O)N1CCC2(COCc3cnc(-c4ccccc4)nc32)C1 (configuration not stated),-4.48,-12.6
CC(NC(=O)N(C)Cc1ccncc1)c1nncn1C (configuration not stated),-5.91,-0.749
O=C(NCCc1ccsc1)Nc1cccnc1N1CCCC1,1.77,-4.75
COc1cc(CNCc2c(C(C)C)nn(C)c2N(C)C)ccn1,0.522,22.2
CCc1n[nH]c(C2CN(C(=O)c3csnn3)CCO2)n1 (configuration not stated),1.53,10.6
COc1ccc(OC)c(NC(=O)NCC(O)c2ccc(F)c(F)c2)c1 (configuration not stated),4.09,-0.389
COc1ccc(CCNC(=O)NC2CCCC2)cc1OC,2.58,-10.6
COc1cccc(-c2noc(C3CCN(Cc4cccs4)C3)n2)c1 (configuration not stated),-0.868,-30
CCc1nc(C2CCCN2C(=O)c2nccnc2N)no1 (configuration not stated),-4.3,8.58
COCCN1CCN(CCS(=O)(=O)C(F)(F)F)CC1C (configuration not stated),-2.33,96.7
Cc1cc(C)cc(NC(=O)CN2CCCC(n3cncn3)C2)c1 (configuration not stated),-0.903,12.2

Structure (SMILES),Percent Effect [1] [%],Percent Effect [2] [%]
Cn1nnc2c1C(COCC1CC1)CN(C(=O)Cc1ccsc1)C2 (configuration not stated),-2.73,-6.94
Cc1ccc(N2CC[C@H](OCC3CC3)[C@@H]2Cc2cnn(C)c2)nn1,2.69,-6.34
Cc1cc(CN(C)C(=O)NC2CCS(=O)(=O)C2)no1 (configuration not stated),-1.18,14.9
CCC1CCCN(C(=O)Cc2csc(-c3ncccn3)n2)C1 (configuration not stated),0.456,-14.8
CC(=O)N(C)c1nc(CN2CCOC(Cn3cccn3)C2)cs1 (configuration not stated),3.18,-10.3
CC(=O)Nc1nc(C(=O)N2CCCC2c2noc(C)n2)cs1 (configuration not stated),0.425,-22.5
CC(C)(C)n1ncc2c1NC(=O)CC2c1ccsc1 (configuration not stated),2.57,-10.8
COC(=O)CC(c1ccccc1)c1oc(C)cc(=O)c1O (configuration not stated),-2.11,-6.67
O=C(c1ccc(Br)o1)N1CCCCC1Cn1cccn1 (configuration not stated),4.78,-8.55
CN(C)C(CNS(=O)(=O)c1ccc(F)cc1F)c1cccn1C (configuration not stated),0.719,-2.1
CCc1nc(CN(Cc2cccs2)CC2CCCO2)no1 (configuration not stated),2.75,15
NC(=O)c1nc(COc2ccc3c(c2)OCO3)no1,-0.145,-76.3
CN(CC1CCCCC1)C(=O)c1ccc(-n2ncc(C#N)c2N)cc1,-2.55,-24.4
Cc1ccc(CN2CC3(CCN(C(=O)c4cscn4)C3)C2)s1,-2.67,-39.3
Cc1ccc(CNC(=O)CN2C=Nc3ccccc3S2(=O)=O)s1,-0.759,9.11
CCC(CNC(=O)c1ccc(=O)[nH]n1)N1CCc2ccccc2C1 (configuration not stated),2.11,-11.6
Cc1ccc(CN2CCC3(CC(C(=O)NCC4CC4)=NO3)C2)cc1C (configuration not stated),7.45,-15.5
O=C(C[C@@H]1COC[C@H]2CN(Cc3ccc(F)cc3)C[C@@H]12)N1CCOCC1,2.03,-38.2
Cc1cc(NC(=O)c2nc(N3CCCC3)ncc2Cl)nc(C(C)C)n1,2.49,-23.7
Fc1cccc(-c2nc(CN3CCOC(Cn4cncn4)C3)co2)c1 (configuration not stated),-4,1.8
